A number with no mark means an inactive call.
Test system: NCI-H1688
Assay: inhibition of cell viability relative to untreated control (fraction); higher = stronger growth inhibition, active = 0.5 or more
Details: 30 µM; 24 h
In short: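 Inhibition of cell viability appears as a fraction, based on viability relative to untreated cells. The assay used NCI-H1688 small cell lung cancer cells seeded in 96-well plates at 3 × 10^3 cells/well, treated one day later with a natural compound library (TargetMol) at 30 µM for 24 h at 37°C and 5% CO2. Absorbance at 450 nm with Cell Counting Kit-8 was recorded in triplicate.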

In order of falling “inhibition of cell viability” value:
1. COc1ccc(-c2cc(=O)c3c(OC)c(OC)c(OC)c(OC)c3o2)cc1 [Tangeretin]  0.299
2. Nc1ncnc2c1ncn2[C@@H]1O[C@H](CO)[C@@H](O)[C@H]1O [Adenosine]  0.189
3. Oc1cc(O)cc(/C=C/c2ccc(O)c(O)c2)c1 [Piceatannol]  0.164
4. OC[C@H]1O[C@H](O[C@]2(CCl)O[C@H](CCl)[C@@H](O)[C@@H]2O)[C@H](O)[C@@H](O)[C@H]1Cl [Sucralose]  0.0847
5. COc1cc(C(=O)O)cc(OC)c1O [Syringic acid]  0.0408
6. CC[C@H]1OC(=O)C[C@@H](O)[C@H](C)[C@@H](O[C@@H]2O[C@H](C)[C@@H](O[C@H]3C[C@@](C)(O)[C@@H](O)[C@H](C)O3)[C@H](N(C)C)[C@H]2O)[C@@H](CC=O)C[C@@H](C)C(=O)/C=C/C(C)=C/[C@@H]1CO[C@@H]1O[C@H](C)[C@@H](O)[C@@H](OC)[C@H]1OC [Tylosin]  0.0387
7. C/C(=C\C(=O)OCCCCCCCCC(=O)O)C[C@@H]1OC[C@H](C[C@@H]2O[C@H]2[C@@H](C)[C@H](C)O)[C@@H](O)[C@H]1O [Mupirocin]  0.0375
8. O=C1O[C@H]([C@@H](O)CO)C(O)=C1OP(=O)(O)O [Sodium L-ascorbyl-2-phosphate]  0.0357
9. Cc1cc(O)cc(O[C@@H]2O[C@H](CO)[C@@H](O)[C@H](O)[C@H]2O)c1 [Orcinol glucoside]  0.0244
10. COc1ccc([C@@H]2CC(=O)c3c(O)cc(O[C@@H]4O[C@H](CO)[C@@H](O)[C@H](O)[C@H]4O[C@@H]4O[C@@H](C)[C@H](O)[C@@H](O)[C@H]4O)cc3O2)cc1O [Neohesperidin]  0.00547
11. CC1=C(/C=C/C(C)=C/C=C/C(C)=C/C(=O)O)C(C)(C)CCC1 [Tretinoin]  0.00396
12. O=C(O)CCCCC1CCSS1 (configuration not stated) [Alphalipoic acid]  0.0038
13. C=C1C[C@@]23CC[C@H]4[C@@](C)(CCC[C@@]4(C)C(=O)O[C@@H]4O[C@H](CO)[C@@H](O)[C@H](O)[C@H]4O)[C@@H]2CC[C@]1(O[C@@H]1O[C@H](CO)[C@@H](O)[C@H](O)[C@H]1O[C@@H]1O[C@H](CO)[C@@H](O)[C@H](O)[C@H]1O)C3 [Stevioside]  -0.031
14. OC[C@H]1O[C@H](OC[C@H]2O[C@H](OC[C@H]3O[C@H](O[C@]4(CO)O[C@H](CO)[C@@H](O)[C@@H]4O)[C@H](O)[C@@H](O)[C@@H]3O)[C@H](O)[C@@H](O)[C@H]2O)[C@H](O)[C@@H](O)[C@H]1O [D-Stachyose tetrahydrate]  -0.0317
15. CCCCCCCCCCCCCCCCCCCCCCO [Behenic alcohol]  -0.0686
16. OCC1OC(OC2C(CO)OC(O)C(O)C2O)C(O)C(O)C1O [D-Cellobiose]  -0.12
17. C=CCS[S+]([O-])CC=C (configuration not stated) [Allicin]  -0.267

`O=C(OC[C@H]1O[C@@H](OC(=O)c2cc(O)c(O)c(OC(=O)c3cc(O)c(O)c(O)c3)c2)[C@H](OC(=O)c2cc(O)c(O)c(OC(=O)c3cc(O)c(O)c(O)c3)c2)[C@@H](OC(=O)c2cc(O)c(O)c(OC(=O)c3cc(O)c(O)c(O)c3)c2)[C@@H]1OC(=O)c1cc(O)c(O)c(OC(=O)c2cc(O)c(O)c(O)c2)c1)c1cc(O)c(O)c(OC(=O)c2cc(O)c(O)c(O)c2)c1` [Glycerite] was tested, and the “inhibition of cell viability” value was 0.821 (active).
With `C=CCc1ccc(O)c(-c2ccc(O)c(CC=C)c2)c1` [Honokiol] the “inhibition of cell viability” value was 0.844 (active).
In the case of `CC(=O)O[C@@]12CO[C@@H]1C[C@H](O)[C@@]1(C)C(=O)[C@H](O)C3=C(C)[C@@H](OC(=O)[C@H](O)[C@@H](NC(=O)OC(C)(C)C)c4ccccc4)C[C@@](O)([C@@H](OC(=O)c4ccccc4)[C@H]21)C3(C)C` [Docetaxel trihydrate], the “inhibition of cell viability” value is reported as 0.635 (active).
For `Cc1coc2c1C(=O)C(=O)c1c-2ccc2c1CCCC2(C)C` [Tanshinone IIA], the “inhibition of cell viability” value was 0.958 (active).
`C=C1CC[C@H]2C(=C)CC[C@H]3C(=C)C(=O)O[C@@H]3[C@@H]12` [Dehydrocostus Lactone] was tested, and the “inhibition of cell viability” value was 0.992 (active).

From the supplement of paper PMC11634586
